Only some compounds are listed: those with a hit (about 7.5% of all), similar ones and a draw of the others.
NPC1 promoter act – qHTS Assay for NPC1 Promoter Activators | Huh7 NPC1 promoter luciferase reporter, 24 h | Potency, µM (top dose mostly 9.22 µM), hits mostly activators | 320,000 compounds, 2.4% hits; further: nearly all actives have a fitted effect of over 60% in size
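Luminescence from an NPC1 promoter-driven luciferase reporter in stably transfected Huh7 cells was measured after 24 h compound treatment at 37 °C, followed by 10 min ambient incubation with luciferase detection reagent.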
FLuc modulator – qHTS profiling assay for firefly luciferase inhibitor/activator using purifed enzyme and Km concentrations of substrates (counterscreen for miR-21 project); purified FLuc, Km substrates, luminescence inhibition; Potency, µM (doses to about 57.5 µM), most hits filed as inhibitors; 360,000 compounds, 6.9% hits; further: nearly all actives have a fitted effect of over 55% in size
Target sequence (P08659 whole entry, looked up): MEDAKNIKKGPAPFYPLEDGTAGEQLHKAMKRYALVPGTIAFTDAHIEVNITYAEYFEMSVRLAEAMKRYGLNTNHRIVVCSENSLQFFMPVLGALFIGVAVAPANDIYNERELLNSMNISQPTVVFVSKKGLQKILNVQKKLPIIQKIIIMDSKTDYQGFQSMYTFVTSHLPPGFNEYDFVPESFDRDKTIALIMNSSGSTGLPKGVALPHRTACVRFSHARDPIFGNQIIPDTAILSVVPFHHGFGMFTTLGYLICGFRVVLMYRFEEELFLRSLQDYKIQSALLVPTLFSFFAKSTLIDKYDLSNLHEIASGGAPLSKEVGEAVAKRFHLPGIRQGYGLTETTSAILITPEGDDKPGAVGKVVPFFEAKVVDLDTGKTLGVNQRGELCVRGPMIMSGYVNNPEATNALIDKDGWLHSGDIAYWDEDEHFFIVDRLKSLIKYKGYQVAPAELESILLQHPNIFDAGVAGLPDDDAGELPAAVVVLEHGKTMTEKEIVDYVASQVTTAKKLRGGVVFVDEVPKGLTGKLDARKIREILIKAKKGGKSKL
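Biochemical qHTS of compounds, final roughly 60 µM downward over six points, against 10 nM purified firefly luciferase using Km concentrations of substrates (10 uM D-luciferin, 10 uM ATP) in Tris acetate pH 7.5 buffer; luminescence output.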
ELG1 genotoxic – qHTS screen for small molecules that induce genotoxicity in human embryonic kidney (HEK293T) cells expressing luciferase-tagged ELG1; AID 504466, 2011; HEK293T ELG1-luciferase reporter, luminescence, 16 h; Potency, µM (series often up to 46 µM), usual class: activators; 330,000 compounds, 1.3% hits; further: nearly all actives have a fitted effect of over 60% in size
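ELG1-luciferase HEK293T cells, 2,000/well; compound pinned in; 16 hr, 37 °C, 5% CO2; ONE-Glo, 30 min RT; luminescence on CCD imager.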
SMN2 splice up – qHTS Assay for Enhancers of SMN2 Splice Variant Expression; Potency, µM (series often up to 46.1 µM), actives largely listed as activators; 210,000 compounds, 2.8% hits; HEK293 SMN2-luciferase splicing reporter, luminescence, 30-36 h; further: nearly all actives have a fitted effect of over 55% in size
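HEK293 cells carry an SMN2 minigene-luciferase reporter in which exon 7 inclusion puts luciferase in frame. Cells were seeded at 2000 cells/well, attached for 10-12 hours, then exposed to compounds for 30-36 hours at 37C before ONE-Glo luminescence.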
Rab9 prom act – qHTS Assay for Rab9 Promoter Activators. Huh7 Rab9 promoter-luciferase reporter, luminescence, 24 h. Potency, µM (doses to about 9.22 µM), most hits filed as activators. 320,000 compounds, 2.8% hits; further: nearly all actives have a fitted effect of over 60% in size
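Promoter activation is measured as luciferase luminescence in Huh7 cells stably transfected with a Rab9 promoter–luciferase construct, following 24 h compound exposure at 37 °C and 10 min reagent incubation at ambient temperature.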
Luc counter – Counterscreen for Luciferase (Kinase-Glo TM) Inhibition; Kinase-Glo luciferase, ATP luminescence, 8 min; Potency, µM (highest dose often 38.3 µM), actives largely listed as inhibitors; 200,000 compounds, 0.28% hits; further: nearly all actives have a fitted effect of over 60% in size
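Substrate mix (final 50 mM imidazole pH 7.2, 50 mM KCl, 7 mM MgCl2, 10 uM ATP, 0.01% Tween 20, 0.05% BSA) plus pin-tool compound, then Kinase-Glo detection mix; 8 min ambient, luminescence read.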
Numbers stand for hits; n = inactive; u = inconclusive; x = no result shown; [ ] = dose if it differs, or a comment. The call rests on the fitted dose curve; in most records, active means well fitted curve in the direction sought with a large enough effect; inconclusive means small, poorly fitted or top-dose-only effect, or another doubt; inactive means no such curve, though single readings can be large; an effect the other way counts as inactive or inconclusive.

SMILES | NPC1 promoter act | FLuc modulator | ELG1 genotoxic | SMN2 splice up | Rab9 prom act | Luc counter
Cc1cc(NC(=O)c2cnccn2)no1 | n | n | n | n | n | n
COc1ccc(OCc2nc3ccccc3n2Cc2ccc(C(C)(C)C)cc2)cc1 | x | 9.5µM | x | 11µM | x | x
C/C(=N\NC(=O)c1cc(-c2ccco2)nc2ccccc12)c1cccnc1 | n | 13.5µM | n | n | n | n
CCOC(=O)C(C)Sc1nnc2cc(C)c3ccccc3n12 (centres undefined) | x | n | x | x | x | x
COc1ccc(NC(=S)NC(=O)c2ccccc2Cl)cc1 | n | u | n | x | u | n
COc1ccc(-c2nnc(SCC(=O)Nc3cc(C)on3)o2)cc1 | n | n | n | 20µM | n | n
CCOc1c2ccoc2nc2c(OC)c(OC)ccc12 | n | 21µM | u | x | n | x
CN(C)/C=C/C(=O)c1ccc(Cl)s1 | n | n | u | n | n | n
CCN(CC)Cc1c(C(=O)N/N=C/c2cccc(OCc3cccc(Cl)c3)c2)nnn1-c1nonc1N | n | n | n | x | n | x
Cc1ccc(NC(=O)Cn2c(-c3cncs3)nc3ccccc32)cc1Br | x | n | x | x | x | x
COc1cc(OC)c(NC(=O)c2ccc3c(c2)N(Cc2ccc(C)cc2)CCS3)cc1Cl | x | n | x | n | x | x
Cc1csc(N/N=C/c2ccc([N+](=O)[O-])cc2)n1 | u | u | n | x | 2.8µM | x
COc1ccc(NC(=O)CCCn2c(=O)c3cccn3c3ccccc32)c(OC)c1 | x | 0.85µM | x | x | x | x
CCc1ccc(N2CCn3c2nc2c3c(=O)n(Cc3cccc(C)c3)c(=O)n2C)cc1 | x | n | x | x | x | x
Oc1ccccc1-c1nc(/C=C/c2ccccc2Cl)nn1-c1ccccc1 | x | 6.01µM | x | n | x | x
O=C(Nc1cccc(Cl)c1)NC1CC2CCC(C1)N2Cc1ccco1 (centres undefined) | n | n | n | n | n | n
CC(=O)Nc1cccc(C(=O)OCC(=O)NC(=O)c2ccccc2)c1 | n | n | n | x | n | x
CCn1c(C)nc2cc(C(=O)NNC(=S)Nc3ccccc3OC)ccc21 | n | 19µM | n | x | u | x
COc1cccc(C(=O)Nc2sc3c(c2C(=O)O)CCCC3)c1 | n | 21µM | n | x | n | x
Nn1c(SCC(=O)Nc2nnc(-c3ccccc3)o2)nnc1C1CC1 | n | 8.5µM | n | x | n | x
Cc1nc(Nc2nc3ccccc3o2)nc2c1CCC2 | u | 1.69µM | u | 2µM | u | u
COc1ccc(/C=N/N=C/c2ccc(OC)c(O)c2)cc1O | n | 24µM | n | n | n | n
COc1cc(C(c2c(C)[nH][nH]c2=O)c2c(C)[nH][nH]c2=O)ccc1OC(=O)c1cccc(C)c1 | x | u | x | n | x | x
CN1C(=O)c2ccccc2Sc2ccc(NC(=O)N3CCN(c4ccccc4F)CC3)cc21 | x | n | x | x | x | x
COc1cccc(-c2nc(SCC(=O)Nc3ccc4c(c3)OCCO4)c(-c3ccccc3)[nH]2)c1 | x | 5.4µM | x | n | x | x
SMILES | NPC1 promoter act | FLuc modulator | ELG1 genotoxic | SMN2 splice up | Rab9 prom act | Luc counter
Cc1ccc(/C=N/c2sc3c(c2C#N)CCCCC3)o1 | 4.5µM | 0.17µM | 1.5µM | n | 4µM | u
Cc1nc2nc(COc3ccccc3)[nH]n2c(=O)c1Cl | n | 19µM | n | n | n | n
CCc1nn2c(=O)cc(COC(=O)c3ccccc3)nc2s1 | x | 17µM | x | x | x | x
Cc1ccccc1Nc1c(-c2ccncc2)nc2ccc(Br)cn12 | n | n | n | 12.6µM | n | n
O=c1ccc2cc(S(=O)(=O)N3CCOCC3)ccc2o1 | n | n | n | 7.94µM | n | n
O=C(COc1ccccc1)Nc1ccc(-c2ccc(N3CCOCC3)nn2)cc1 | u | u | u | x | 2.2µM | x
CC(C)c1cc(C(N)=O)c(NC(=O)c2cccc(COc3ccc(Cl)cc3)c2)s1 | 0.32µM | 1.5µM | 0.73µM | 1.8µM | 2µM | n
Cc1ccc2c(Cl)c(C(=O)NCC3CCCO3)sc2c1 (centres undefined) | 2µM | 5.36µM | u | 11.2µM | 2.24µM | n
N#C/C(=N\Nc1ccc(F)cc1)C(=N)N1CCCCCC1 | 0.447µM | 2.69µM | u | 3.98µM | 0.891µM | n
Brc1ccc(C2=NC(Cc3ccccc3)CO2)cc1 (centres undefined) | u | 6.75µM | u | 7.08µM | u | n
Cc1cc(C(=O)CN2C(=O)C(=O)N(Cc3ccccc3)C2=O)c(C)n1Cc1ccccc1 | x | x | n | x | x | x
COc1cccc(CCNC(=O)c2ccc(Cn3c(SCc4ccccc4)nc4cccnc43)cc2)c1 | x | 9.5µM | x | n | x | x
NC(=O)c1c(NC(=O)c2cccnc2)sc2c1CCCC2 | u | u | u | n | u | n
COC(=O)C1CCN(C(=O)/C=C/c2ccc(OC)cc2)CC1 | 0.282µM | 21.3µM | 2.31µM | x | 1.12µM | n
N#Cc1cccc(NC(=O)CSc2nnc(-c3n[nH]c4ccccc34)o2)c1 | u | n | n | 13µM | u | n
Cc1cccc(NC(=O)CCN2CCN(c3ccccc3F)CC2)c1 | x | n | x | n | x | x
COc1ccc(NC(=O)CC(c2ccco2)C(C)C)cc1 (centres undefined) | n | n | n | x | n[1.84 µM] | x
Cc1ccc(CNc2ccc(-c3nc(C(C)C)no3)cc2[N+](=O)[O-])cc1 | x | n | x | x | x | x
COc1ccc(C(=O)N/C(N)=N/c2nc3ccccc3o2)cc1 | n | n | n | n | n | n
CC(C)Oc1ccc(CCNC(=O)CC2C(=O)NCCN2C)cc1 (centres undefined) | n | n | n | x | n | x
Cc1ccc(NC(=O)c2ccc3c(c2)OCCO3)cc1 | 0.32µM | 0.54µM | u | 0.71µM | 0.1µM | n
C/C(=N/Nc1nc(-c2ccccc2)cc(-c2ccccc2)n1)c1ccc(N)cc1 | n | 5.4µM | n | u | n | n
CC(=O)c1ccc(Nc2nc3ccccc3nc2NS(=O)(=O)c2cccs2)cc1 | n | 19µM | n | x | n | x
O=C(NCc1ccccc1)c1ccc2c(c1)C(=O)N(Cc1cccnc1)C2=O | n | n | n | x | n | x
CCOC(=O)c1ccc(NC(=O)c2ccc(NC(=O)c3ccccc3)cc2)cc1 | n | n | u | u | n | n
CCC1CN(C(=O)Nc2cc(Cl)c(OC)cc2OC)c2ccccc2O1 (centres undefined) | x | n | x | x | x | x
CC(C(=O)NCCc1ccc(Cl)cc1)n1c(=O)c2cccn2c2cccnc21 (centres undefined) | n | n | n | x | n | x
O=c1c2[nH]c3ccccc3c2ncn1C1CCCCC1 | 4.5µM | u | u | n | u | n
